Screens from PubChem BioAssay.
nsP2pro inh: Primary qHTS for inhibitors of NSP2Pro chikungunya virus (CHIKV) | Potency, µM (doses to about 24.9 µM), usual class: inhibitors | 31,000 compounds, 1.1% hits | FRET peptide cleavage, nsP2pro, fluorescence 1 h | Polyprotein P1234 (Chikungunya virus (strain S27-African prototype)), Q8JUX6; further: nearly all actives have a fitted effect of over 60% in size
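FRET cleavage of 2.5 uM peptide 2 by 150 nM CHIKV protease domain at pH 8.0 (Tris, Tween 20). Compounds at 7 concentrations (up to 25 uM) preincubated 15 min. Fluorescence read after 1 h at room temperature.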
nsP2 cell sec: Secondary cell base assay for inhibitors of NSP2Pro Chikungunya virus (CHIKV). AID 1964100, 2024. cell-based CHIKV nsP2 protease reporter assay. Potency, µM (series often up to 51.1 µM), most hits filed as inhibitors. 450 compounds, 10% hits. shares compounds with nsP2pro inh; further: nearly all actives have a fitted effect of over 70% in size
CHIKV NSP2 FL: Selectivity profile for inhibitors of NSP2Pro chikungunya virus (CHIKV): Full length NSP2 enzyme counterscreen (CHIKV-NSP2); Potency, µM (doses to about 50.7 µM), usual class: inhibitors; Full-length CHIKV NSP2 protease enzymatic counterscreen; 410 compounds, 39% hits; shares compounds with nsP2pro inh; further: nearly all actives have a fitted effect of over 65% in size
Furin counter: Selectivity profile for inhibitors of NSP2Pro chikungunya virus (CHIKV): Human furin counterscreen. Potency, µM (series often up to 50.6 µM), actives largely listed as inhibitors. 410 compounds, 6% hits. shares compounds with nsP2pro inh. Recombinant human furin enzymatic counterscreen, fluorogenic substrate
NS23 peptide cs: Selectivity profile for inhibitors of NSP2Pro chikungunya virus (CHIKV): Endogenous NS2/3 peptide Counterscreen. Purified CHIKV nsP2 protease, endogenous NS2/3 peptide cleavage. AID 1964103, 2024. 410 compounds, 34% hits. shares compounds with nsP2pro inh. Potency, µM (series often up to 51 µM), hits mostly inhibitors; further: nearly all actives have a fitted effect of over 55% in size
Papain counter: Selectivity profile for inhibitors of NSP2Pro chikungunya virus (CHIKV): Papain Counterscreen | purified papain protease activity, enzymatic inhibition | AID 1964104, 2024 | shares compounds with nsP2pro inh | 410 compounds, 5% hits | Potency, µM (top dose mostly 51 µM), actives largely listed as inhibitors
Target sequence (P00784 whole entry, looked up): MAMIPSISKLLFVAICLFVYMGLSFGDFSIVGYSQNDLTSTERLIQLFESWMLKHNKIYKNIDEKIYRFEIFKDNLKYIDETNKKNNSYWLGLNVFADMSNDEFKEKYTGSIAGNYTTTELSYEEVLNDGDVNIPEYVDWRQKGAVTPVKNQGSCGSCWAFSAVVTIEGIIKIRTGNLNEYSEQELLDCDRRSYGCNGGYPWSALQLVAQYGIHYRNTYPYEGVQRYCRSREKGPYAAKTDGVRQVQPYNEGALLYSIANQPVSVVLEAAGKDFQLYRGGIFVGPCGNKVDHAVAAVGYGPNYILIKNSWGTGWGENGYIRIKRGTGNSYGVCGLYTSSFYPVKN
nsP2pro conf qHTS: Confirmatory qHTS for inhibitors of NSP2Pro chikungunya virus (CHIKV). shares compounds with nsP2pro inh. CHIKV nsP2 protease enzymatic activity, qHTS. Potency, µM (doses to about 25.5 µM), actives largely listed as inhibitors. 410 compounds, 43% hits; further: nearly all actives have a fitted effect of over 75% in size
HCV NS3 counter: Selectivity profile for inhibitors of NSP2Pro chikungunya virus (CHIKV): NS34A-HCV Counterscreen; shares compounds with nsP2pro inh; HCV NS3/4A protease biochemical counterscreen; Potency, µM (series often up to 50.9 µM), most hits filed as inhibitors; 410 compounds, 20% hits; AID 1964106, 2024; further: nearly all actives have a fitted effect of over 55% in size
Hits are given with their value; - = inactive; ? = inconclusive. The full list was thinned out, with hits kept by preference. The call rests on the fitted dose curve.

SMILES	nsP2pro inh	others
Cn1nc(C2CC2)cc1NC(=O)C(C)(C)C	-
CCN(CC)C(=O)[C@]1(c2ccccc2)C[C@H]1CN	-
O=C(N[C@H]1CCCc2c1cnn2-c1ccc(F)cc1F)c1ccccn1	-
COc1ccc(N2CCN(C(=O)c3cc4ccc5cccnc5c4[nH]3)CC2)cc1	-
CC(=O)C1=C(O)[C@@H]2[C@H]3c4c[nH]c5cccc(c45)C[C@H]3C(C)(C)N2C1=O	-
CC(=O)N1CCN(Cc2ccccc2-c2cccnc2)CC1	-
OCC1OC(c2ccc(Cl)c(Cc3ccc(OC4CCOC4)cc3)c2)C(O)C(O)C1O (stereo unspecified)	-
O=C(Nc1ncc(Cc2ccc(C(F)(F)F)cc2)s1)c1cn(-c2ccccc2)cn1	-
O=C(O)c1cccc(S(=O)(=O)Nc2nccs2)c1	-
O=C(NC1CCCCC1)O[C@@H]1CO[C@H]2[C@@H]1OC[C@@H]2n1nnnc1SCc1ccco1	0.45µM	nsP2 cell sec=-;CHIKV NSP2 FL=2.9µM;Furin counter=?;NS23 peptide cs=6.5µM;Papain counter=-;nsP2pro conf qHTS=0.9µM;HCV NS3 counter=?
O=C1CO[C@H]2CCN(CCCc3ccccc3)CC[C@@H]2N1c1ccccc1	-
CCC(C)NC(=O)c1cccc(-c2ccc(OC)nn2)c1 (stereo unspecified)	-
CCC[C@@H](C(=O)O)N1C(=O)[C@@H]2C[C@@H]3CCCC[C@@H]3N2C(=O)[C@@H]1C	-
O=C(NCCCNc1nc(Nc2ccc(N3CCOCC3)cc2)ncc1C1CC1)C1CCC1	-
COc1cccc2c1C(=O)c1c(O)c3c(c(O)c1C2=O)C[C@@](O)(C(=O)CO)CC3OC1CC(N2CCOC(OC)C2)C(O)C(C)O1 (stereo partly specified)	-
CC(=O)c1cccc(NC(=O)OC[C@H]2C[C@@H]3CCN2C[C@@H]3c2cc(C3CCCC3)nc(C)n2)c1	-
Cc1ccsc1CN(C)c1ncnc2ccc(-c3oc(-c4ccccc4)nc3C)cc12	-
OC[C@H]1O[C@@H](OCc2ccccc2)[C@H](O[C@@H]2OC[C@@H](O)[C@H](O)[C@H]2O)[C@@H](O)[C@@H]1O	-
C#CCOc1ccc(C(C)=O)cc1-c1nnc2n1N=C(c1ccc(OC)c(OC)c1)CS2	-
NCCC(=O)N1CCC2(CC1)CN(C(=O)c1ccc(Cl)cc1)CCO2	7.9µM	nsP2 cell sec=-;CHIKV NSP2 FL=12µM;Furin counter=-;NS23 peptide cs=18µM;Papain counter=-;nsP2pro conf qHTS=9µM;HCV NS3 counter=2.9µM
c1ccc(-c2ncc(CN3CCN(c4ncccn4)CC3)[nH]2)cc1	-
COCC1CN(C2CCC2)CC12CCN(C(=O)NCCc1ccccc1)CC2 (stereo unspecified)	-
CN(C)c1cccc(-c2nccc(N3CCC(C(N)=O)CC3)n2)c1	-
CCCC(=O)O[C@]1(C(=O)COC(C)=O)CC[C@H]2C3C[C@H](F)C4=CC(=O)C=C[C@]4(C)[C@@]3(F)[C@@H](O)C[C@@]21C (stereo partly specified)	-
Cc1csc(CNc2ncnc3ccc(-c4ccc(C(=O)O)o4)cc23)n1	-
SMILES	nsP2pro inh	others
COCCNC(=O)c1cc(-c2ccccc2OC)c2cccn2n1	-
Cc1ccc(=O)n(CC(=O)NCCc2ccccc2)n1	-
CN1C(=O)CCC2(CNC(=O)CCc3c[nH]c4ccccc34)CCC=C12 (stereo unspecified)	-
Brc1ccc(CN2CCc3nc(Nc4ccccc4)ncc3C2)s1	?	nsP2 cell sec=-;CHIKV NSP2 FL=-;Furin counter=-;NS23 peptide cs=-;Papain counter=-;nsP2pro conf qHTS=-;HCV NS3 counter=-
O=C(NCc1c[nH]c2ncccc12)c1cccnc1	-
CCN1C(=O)Cc2cc(C(=O)NCc3c(C)cc(C)cc3C)ccc21	-
CC1CC2OCC3(O)CCC(O)C(C14CC(c1ccoc1)OC4=O)C23CO (stereo unspecified)	-
Cc1cc(NC(=O)Nc2nnc(C3CCCCC3)s2)ccc1Cl	-
O=NCc1ccc([N+](=O)[O-])o1	-
COC(=O)c1ccccc1NC(=O)c1cc2nc(-c3ccccc3)cc(-c3ccccc3)n2n1	-
O=c1c2ccccc2nc2sc(Nc3cccc(N4CCN5CCCCC5C4)c3)nn12 (stereo unspecified)	-
FC(F)(F)c1cccc(N2CCN(C(=S)Nc3ncnc4ccccc34)CC2)c1	-
COC(=O)CC[C@@H]1N=C(c2ccccn2)c2cc(Br)ccc2-n2c(C)cnc21	-
O=C1Nc2ccc(C(=O)c3ccco3)cc2/C1=C/c1cc(Cl)c(O)c(Cl)c1	-
CN[C@@H]1[C@@H](O)[C@@H](O[C@@H]2[C@@H](O)[C@H](O[C@H]3O[C@H](CN)[C@@H](O)[C@H](O)[C@H]3O)[C@@H](N)C[C@H]2NC(=O)[C@@H](O)CN)OC[C@]1(C)O	-
